# From PubChem BioAssay
# The list is not random: actives were taken first. Their share in the collection is about 9.9%.
# MCF10A rereplic: induces DNA re-replication in MCF 10a normal breast cells; MCF 10A DNA re-replication, Hoechst nuclear intensity, 48 h; Potency, µM (doses to about 46.1 µM), inactives show at the top dose activity, positive = re-replication, hits mostly activators; 350,000 compounds, 2.9% hits; AID 624296; also: potency is read from the fitted curve at half-maximal effect; % of control where 0% means no effect; nearly all actives have a fitted effect of over 50% in size
# SW480 rerep: inducers of DNA re-replication in SW480 colon cancer cells. SW480 DNA re-replication, Hoechst DNA content imaging, 48 h. Potency, µM (top dose mostly 46.1 µM), inactives show at the highest dose re-replication activation, actives largely listed as activators. 340,000 compounds, 1.8% hits; also: potency is read from the fitted curve at half-maximal effect; % of control where 0% means no effect; nearly all actives have a fitted effect of over 55% in size
#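 Per well, 250 cells were exposed to pinned compound for 48 hr. Nuclear DNA was visualised with Hoechst (40 min, 37 C) and total object intensity recorded by fluorescence scanning.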
# KB-3-1 tox: KB-3-1 parental cell cytotoxicity; 400,000 compounds, 1.4% hits; AID 1347075; KB-3-1 viability, CellTiter-Glo ATP luminescence, 72 h; Potency, µM (titrated, usually from 46.1 µM), most hits filed as cytotoxic; also: potency is read from the fitted curve at half-maximal effect; % is scaled to controls: 0 for no effect and ±100 for the full control effect; nearly all actives have a fitted effect of over 60% in size
#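 Cytotoxicity measured as CellTiter-Glo luminescence after 72 h at 37 C. Compound titrations were pinned onto drug-naive KB-3-1 parental adenocarcinoma cells grown in DMEM with 10% FBS, and normalized data fitted to concentration-response curves.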
# KB-V1 cytotox: kills drug-selected multidrug resistant KB-V1 cells; KB-V1 MDR cells viability, CellTiter-Glo, 72 h; Potency, µM (titrated, usually from 46.1 µM), hits mostly cytotoxic; 400,000 compounds, 3.4% hits; AID 1347076; also: potency is read from the fitted curve at half-maximal effect; % is scaled to controls: 0 for no effect and ±100 for the full control effect; nearly all actives have a fitted effect of over 60% in size
#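 Cells of the MDR subline KB-V1 are plated, dosed with compound at multiple concentrations, and incubated 72 h at 37 degrees C; CellTiter-Glo is then added and luminescence read after 10 min.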
# IL-1B inflam inh: inhibitors of inflammasome signaling (IL-1 beta secretion). 360,000 compounds, 4.7% hits. THP-1 LPS/ATP IL-1B secretion, AlphaLISA, 16 h; stronger effect = lower value. activity change, % at 57.5 µM; in the data active = activity change below about -50%; inconclusive = mostly about -30% to -49%; also: % is scaled to controls: 0 for no effect and ±100 for the full control effect
#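 THP-1 cells pretreated 1 hr with compounds (up to 57.5 uM final), then stimulated with LPS (250 ng/mL final) plus ATP (1.25 mM final); secreted IL-1B measured by AlphaLISA after 16 hr, decreased signal indicating inhibition.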
# The depositor's hits bear a star; i = inactive; u = inconclusive; x = no result shown; ! = a repeat was not active. Unless noted, calls follow the shape of the dose curve; as a rule, active = well fitted curve in the direction sought with a large enough effect; inconclusive = small, poorly fitted or top-dose-only effect, or another doubt; inactive = no such curve, though single readings can be large; an effect the other way counts as inactive or inconclusive.
SMILES,MCF10A rereplic,SW480 rerep,KB-3-1 tox,KB-V1 cytotox,IL-1B inflam inh
COc1ccc(Cl)cc1NC(=O)CN1Cc2ccccc2C1=O,x,x,u,5.2µM*,x
Cc1cc2cc(C#N)c(SCC(=O)Nc3nonc3C)nc2cc1C,15µM*,u,i,i,52
Cc1ccc(Sc2c([N+](=O)[O-])ncn2C)cc1,u,6%,i,i,-14
CC(C)c1c(C(=O)N/N=C/c2cccc(OCc3ccccc3)c2)nnn1-c1nonc1N,16µM*,-17%,i,i,-84*
CCOC(=O)/C(=C\c1ccc(C)cc1)NC(=O)c1ccccc1,-8%,-8%,i,i,-5
CC(=O)Nc1nc(-c2ccc([N+](=O)[O-])cc2)cs1,0%,-42%,i,i,-13
Cn1cccc1Cc1nnc(SCC(=O)NCc2ccccc2)n1-c1ccc(F)cc1,11%,1%,i,u,u
CNc1nc(-c2ccccc2)c2sccc2n1,x,x,i,i,48
CCOc1cc(CN2CCN(c3cccc(C(F)(F)F)c3)CC2)ccc1OC,-3%,-3%,i,u,-56*
CCN(C(=O)CSc1ccc2ccccc2n1)C1CCCCC1,u,3%,u,18µM*,-69*
COc1ccc(CN(C(=O)c2nsc(Cl)c2Cl)C(C(=O)NC2CCCCC2)c2ccc(OC)cc2)cc1 (centres undefined),2%,2%,i,21µM*,-21
COc1ccc(/C=N/NC(=O)COc2ccccc2-c2ccccc2)cc1,0.82µM*,0.92µM*,1.2µM*,0.82µM*,106
CCCn1c(SCC(N)=O)nc2c(c1=O)C1(CCCC1)Cc1ccccc1-2,u,-9%,i,i,-58*
COc1ccc(-c2nn3c(C4CCCCC4)nnc3s2)cc1OC,5%,-2%,i,u,-13
CCC(C)NCCCOc1cc(Cl)ccc1Cl (centres undefined),1%,-3%,i,i,0
CCN(CC)CCCN(C(=O)c1cccc(C)c1)c1nc(-c2ccc(OC)cc2)cs1,1%,16%,i,u,-50*
Cc1ccc(-c2csc(NC(=O)CN3C(=O)CCC3=O)n2)cc1,-18%,-1%,i,i,8
COc1ccc(N2CCN(C(=O)Cc3nn(C)c(=O)c4ccccc34)CC2)cc1,-12%,-9%,i,15µM*,58
C=Cc1c(C)c2cc3nc(cc4[nH]c(cc5nc(cc1[nH]2)C(C)=C5CCC(=O)O)c(CCC(=O)OC)c4C)[C@@]1(C)C3=CC=C(C(=O)OC)[C@H]1C(=O)OC (tested in a mixture with another compound),7%,-1%,x,x,x
CC(CN1CCCC1)OC(=O)c1ccc(Br)cc1 (centres undefined),5%,-4%,i,i,6
CCOCCCNC(=O)/C(C#N)=C/c1ccc(C)o1,3%,0%,i,i,-13
COc1cc(OC)c(NC(=O)CSc2cc(=O)n(C)c3ccc(Cl)cc23)cc1Cl,x,x,i,u,x
Cc1ccc(/C=N/NC(=O)CSc2nc3ccccc3c(=O)n2-c2ccccc2C)s1,-35%,0.52µM*,u,10µM*,-9
CC(=O)Nc1ccc(-n2c(=O)c3ccccc3c3ccccc3c2=O)cc1,u,u,i,i,32
COc1ccc(Cl)cc1N1C(=O)CC(N2CCN(S(=O)(=O)c3ccccc3F)CC2)C1=O (centres undefined),5%,u,i,i,20
COc1ccc(Nc2nc(N)nc(CCl)n2)cc1,u,3.3µM*,u,u,-60*
O=C(NCC1CCCO1)c1cnn2c(C(F)F)cc(C3CC3)nc12 (centres undefined),3%,-2%,i,6.5µM*,-18
COc1ccc(CNC(=O)CN2C(=O)CCSc3ccc(S(=O)(=O)N4CCCC4)cc32)cc1,2%,-11%,i,i,-16
